# Bioassay records deposited in PubChem BioAssay by National Center for Advancing Translational Sciences (NCATS).
# Shown are actives, neighbours in structure and some others; about 12% of the full set was active somewhere.
# L3MBTL1 inh = inhibitors of human L3MBTL1 | Q9Y468 | AlphaScreen L3MBTL1–H3K9me1 peptide binding | Potency, µM (series often up to 57.1 µM), for inactives: top-dose activity, negative = inhibition, usual class: inhibitors | actives 0.66% (n = 230,000) | AID 485360; also: % is scaled to controls: 0 for no effect and ±100 for the full control effect; nearly all actives have a fitted effect of over 60% in size
#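 AlphaScreen proximity signal between nickel-chelate acceptor and streptavidin donor beads (final 10 ug/mL) reports binding of 50 nM L3MBTL1 to 75 nM biotin-H3 K9me1 peptide; complex incubated with compounds 30 min at room temperature; cefsulodin titration as control.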
# JMJD2A Tudor = JMJD2A Tudor domain (human) inhibition. AlphaScreen JMJD2A-Tudor / H3K4me3 peptide binding. actives 4.4% (n = 390,000). Potency, µM (doses to about 114 µM), for inactives: top-dose activity change, negative = inhibition, usual class: inhibitors; also: % is scaled to controls: 0 for no effect and ±100 for the full control effect; nearly all actives have a fitted effect of over 50% in size
# G9a inh = G9a (human) methyltransferase inhibition | Q96KQ7 | G9a H3K9 monomethylation, AlphaScreen, 2 h | Potency, µM (titrated, usually from 102 µM), inactives show at the highest dose activity, negative = inhibition, actives largely listed as inhibitors | actives 8.8% (n = 350,000) | AID 504332; also: % is scaled to controls: 0 for no effect and ±100 for the full control effect; nearly all actives have a fitted effect of over 75% in size
# Target sequence (Q96KQ7 913-1193 limits assumed): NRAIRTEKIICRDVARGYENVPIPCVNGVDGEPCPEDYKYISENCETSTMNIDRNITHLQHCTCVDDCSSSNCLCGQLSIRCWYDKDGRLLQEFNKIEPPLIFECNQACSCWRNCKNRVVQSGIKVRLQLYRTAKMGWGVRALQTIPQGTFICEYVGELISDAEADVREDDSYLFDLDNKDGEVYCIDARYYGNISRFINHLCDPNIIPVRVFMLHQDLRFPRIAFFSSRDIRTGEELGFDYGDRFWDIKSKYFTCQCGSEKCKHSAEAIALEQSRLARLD
#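 Signal arises when biotinylated H3K9 peptide, once monomethylated, bridges streptavidin donor and antibody-captured acceptor beads. Enzyme at 20 nM was preincubated 15 min with test compounds; peptide 500 nM and SAM 20 uM then reacted for 2 h.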
# HP1b chromo inh = inhibitors of HP1-beta chromodomain binding to methylated histone tails. P83916. AlphaScreen HP1-beta / biotin-H3K9me3 peptide binding. Potency, µM (titrated, usually from 114 µM), for inactives: at the highest dose activity change, negative = inhibition, usual class: inhibitors. actives 0.56% (n = 390,000). AID 540317; also: nearly all actives have a fitted effect of over 70% in size
# Target sequence (P83916 whole entry, looked up): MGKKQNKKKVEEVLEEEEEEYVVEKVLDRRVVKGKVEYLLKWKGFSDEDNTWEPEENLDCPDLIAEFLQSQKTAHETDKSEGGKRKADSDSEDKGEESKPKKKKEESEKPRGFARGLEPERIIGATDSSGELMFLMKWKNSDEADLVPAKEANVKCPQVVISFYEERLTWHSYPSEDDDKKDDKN
#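 AlphaScreen: HP1-beta (50 nM) preformed 30 min with biotin-H3(1-18)K9me3 peptide (50 nM) in PBS pH 7.4, 0.01% Tween-20. Compound added for 30 min at RT, then streptavidin donor/nickel chelate acceptor beads (10 ug/mL) for 30 min.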
# Sfp inh = inhibitors of Bacillus subtilis Sfp phosphopantetheinyl transferase; Biochemical Sfp PPTase activity, qHTS; Q9F4F7; AID 1490; actives 3.5% (n = 310,000); Potency, µM, for the others: largest response in the series, negative = inhibition, most hits filed as inhibitors;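 also: the enzyme is Sfp with the accession as filed and its product quenches rhodamine fluorescence; 0% = enzyme reaction without inhibitor and -100% = no enzyme wells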
#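 Sfp 15 nM + cpd, 15 min RT; start w/ rhodamine-CoA 5 uM, BHQ-2-YbbR 12.5 uM (final); 50 mM Hepes pH 7.6, 10 mM MgCl2, 0.01% NP-40, 0.01% BSA; read 525/598 nm at 0 and 30 min.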
# BAZ2B inh = blocks human BAZ2B; actives 4.4% (n = 360,000); Potency, µM (doses to about 114 µM), inactives show at the highest dose activity change, negative = inhibition, usual class: inhibitors; AlphaScreen BAZ2B-H3K14Ac peptide displacement; Q9UIF8; also: % is scaled to controls: 0 for no effect and ±100 for the full control effect; nearly all actives have a fitted effect of over 60% in size
#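 In this displacement format the biotinylated H3(5-23) peptide acetylated at Lys14 serves as ligand at 50 nM, with BAZ2B at 50 nM in PBS pH 7.4 containing 0.01% Tween-20. Donor and acceptor beads are 10 ug/mL final.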
# Numbers without * were called inactive; ? = inconclusive; / = no result shown; [ ] = another dose, or the depositor's remark. Calls follow the shape of the dose curve; as a rule, active = well fitted curve in the direction sought with a large enough effect; inconclusive = small, poorly fitted or top-dose-only effect, or another doubt; inactive = no such curve, though single readings can be large; an effect the other way counts as inactive or inconclusive. Potency is read from the fitted curve at half-maximal effect.
SMILES,L3MBTL1 inh,JMJD2A Tudor,G9a inh,HP1b chromo inh,Sfp inh,BAZ2B inh
O=[N+]([O-])c1cccc(COc2ccccc2CN2CCCCC2)c1,/,-33%,/,1%,/,/
CC(C)C[C@H](NC(=O)[C@H](CC(C)C)NC(=O)[C@H](Cc1ccccc1)NC(=O)[C@@H](N)CO)C(=O)N[C@@H](CCCN=C(N)N)C(=O)N[C@@H](CC(N)=O)C(=O)O,/,/,/,/,-5%,/
CCc1ccccc1NC(=O)N1CCc2ccccc21,16%,7%,/,38%,13%,3%
O=C(OCc1ccccc1)c1ccc2c(c1)-c1ccccc1C2=O,-3%,-29%,5µM*,-3%,3%,-29%
CS(=O)(=O)c1ccc(C(=O)OCC(=O)N2CCCc3ccccc32)cc1,0%,-4%,5%[0.501 µM],19%,/,0%
S=c1[nH]c(-c2ccccc2)cn1/N=C/c1cccc2ccccc12,-11%,?,-43%,-21%,-11%,?
Cc1ccccc1NC(=O)CSc1nc(=O)n(CCN2CCOCC2)c2c1CCC2,/,-8%,-4%[59 µM],25%,/,-7%
Nc1nc(SCc2ccc(Cl)cc2Cl)nc2nc3c(cc12)CCCC3,-4%,-24%,-17%[59 µM],15%,-8%,?
COc1cccc(/C=N/Nc2ncnc3scc(-c4ccccc4)c23)c1O,32µM*,45µM*,?,-1%,?,13µM*
O=C(Nc1ccccc1N1CCCC1)c1ccc(N2CCCC2=O)cc1,19%,-23%,35µM*,8%,/,-24%
O=c1/c(=C/c2ccccn2)sc2n1CN(c1ccccc1)CN=2,-3%,4%[11.4 µM],50µM*,-37%,0%,7%
CCN(c1ccccc1)S(=O)(=O)c1cc(Br)cc2c1N(C(=O)C1CC1)CC2,/,-14%,-30%[59 µM],13%,/,-2%
CCCCN(CCCC)S(=O)(=O)c1ccc(C(=O)Nc2nnc(CSC)o2)cc1,13%,-17%,9%,47%,15%,2%
O=C1/C(=C\c2ccc(O)c(O)c2)N=C2CCCCCN12,?,3.2µM*,28µM*,-4%,56µM*,?
O=[N+]([O-])c1cccc(/C=N/N2CCN(Cc3ccccc3)CC2)c1,/,?,?,-13%,6%,25µM*
O=C(Nc1nnc(Cc2ccccc2)s1)C1CCN(C(=O)c2ccco2)CC1,/,-20%,10µM*,?,50µM*,-13%
O=C(Nc1ccc(N2CCOCC2)cc1)C1(S(=O)(=O)c2ccccc2)CC1,/,-19%,?,10%,-4%,-23%
Cc1cc(C)n(CC(O)Cn2c3ccccc3c3ccccc32)c(=O)n1 (stereo unspecified),1%,-21%,3%,4%,5%,3%
Cc1cc(C)c(OCC(=O)Nc2cc(C(=O)O)cc(C(=O)O)c2)cc1C,/,-7%,-37%,6%,16%,4%
Cc1cc(Cl)ccc1-n1c(-c2cccnc2)n[nH]c1=S,-17%,28µM*,10µM*,44%,18µM*,4%
CC(=O)C1=C(C)Nc2ncnn2C1c1ccccc1OCc1ccccc1 (stereo unspecified),23%[11.4 µM],9%,-47%[59 µM],34%,-3%,-31%
Cc1ccc(C(=O)Nc2ccc(C(=O)N/N=C/c3cccnc3)cc2)cc1,/,?,79µM*,?,-5%,-34%
Cc1ccc(N(CC(=O)NCCc2ccc(Cl)cc2)S(=O)(=O)c2c(C)noc2C)cc1,/,-8%,21%[59 µM],32%,10%,-3%
COc1cc(NS(=O)(=O)c2ccc3c(c2)CC(C)N3C(=O)C2CCC2)cc(OC)c1OC (stereo unspecified),/,-25%,-3%[59 µM],14%,/,-16%
COc1ccc(OCCn2nnc3sc4c(c3c2=O)CCCC4)cc1,/,79µM*,-3%[59 µM],3%,/,50µM*
SMILES,L3MBTL1 inh,JMJD2A Tudor,G9a inh,HP1b chromo inh,Sfp inh,BAZ2B inh
COc1ccccc1N1CCN(CCCNc2c(C)c(=O)n(C)c(=O)n2C)CC1,/,-4%,46%[12.7 µM],23%,-5%,/
CCCCC1(CC)SCC(=O)NC1=O (stereo unspecified),/,1%,/,43%,/,/
CCC1=NN2C(=N)/C(=C\c3cccn3-c3ccc(Br)cc3)C(=O)N=C2S1,/,?,?,-19%,20%,-39%
CC(C)C[C@@H](CNCC(=O)[C@H](C)NC(=O)c1[nH]cnc1C(=O)N[C@@H](C)CN)NC(=O)c1nc[nH]c1C(=O)N[C@@H](CO)C(=O)O,/,89µM*,/,27%,/,/
CCC(CC)N1CCN(S(=O)(=O)c2ccc(OC)cc2)CC1,3%,1.6µM*,3.5µM*,?,-23%,50µM*
COc1cccc(N2CCN(S(=O)(=O)c3ccc(-n4cnnn4)cc3)CC2)c1,/,2%,-11%,29%,13%,-3%[57.1 µM]
CC(=O)Nc1cccc(NC(=O)CSc2nn3c(=O)c(C)nnc3s2)c1,/,?,34%[12.7 µM],57%,-6%,8%
CCN(CC(=O)Nc1ccc(NC(C)=O)cc1)C(=O)CSc1ncnc2sc(C)c(C)c12,-28%,?,13µM*,8%,/,-32%
Cc1ccc(S(=O)(=O)N2CCCc3cc(NC(=O)c4ccccc4Cl)ccc32)cc1,/,-4%,29%[59 µM],83%,/,12%
COc1cc(C(=O)NCC2CCCO2)cc(OC)c1OC (stereo unspecified),1%,-1%,18%[59 µM],1%,17%,7%
O=C(c1ccco1)N1CCN(C2CCCC2)CC1,5%,3.2µM*,?,?,6%,-4%
Cc1ccc(CCN2CC(C(=O)NC3CCCCC3)CC2=O)cc1 (stereo unspecified),/,-22%,15%[59 µM],11%,29%,-11%
Cc1cc(C(=O)N/N=C/c2cc([N+](=O)[O-])ccc2O)c2ccccc2n1,18µM*,25µM*,32%[59 µM],25%,-2%,18µM*
COc1ccc(NC(=O)CSc2ncc(-c3ccc(F)cc3)n2Cc2ccco2)cc1,?,56µM*,28µM*,?,1%,32µM*
COc1ccccc1N1CCN(CC(O)COc2ccc(C)cc2C(C)(C)C)CC1 (stereo unspecified),/,?,14µM*,?,/,32µM*
N#C/C(=N\Nc1ccccc1)C(=N)N1CCCCC1,/,-23%,-7%,-8%,5%,?
COc1cc(CC(=O)OCC(=O)c2ccc[nH]2)cc(OC)c1OC,-11%,-12%,/,29%,/,/
COC(=O)C(C)n1cnc2c(nnn2-c2ccccc2)c1=O (stereo unspecified),0%,-3%,89µM*,32%,8%,-5%
CCOc1ccc(CNC(=O)c2cccc(NC(=O)C3=C(C)OCCS3)c2)cc1,/,9%,?,27%,11%,50µM*
O=C(N/N=C/C(Cl)=C/c1ccc([N+](=O)[O-])cc1)C(=O)Nc1ccc(C(=O)O)cc1,9%,-34%[11.4 µM],50µM*,?,?,?
COc1ccc([C@H]2[C@H](C(=O)OC(C)(C)C)N3N=Cc4ccccc4C3C23C(=O)c2ccccc2C3=O)c(OC)c1 (stereo partly specified),-11%,?,?,-16%,-9%,?
Cc1cccc(C)c1NC(=S)NC(=O)c1ccc(Br)o1,-11%,-13%[11.4 µM],40µM*,-14%,6%,?
COc1ccc(-c2noc(CSc3nc4sc(C)c(C)c4c(=O)n3-c3ccccc3)n2)cc1OC,-7%,-7%,-29%,0%,?,5%
COC(=O)[C@@]1(Cc2ccc(F)cc2)[C@H]2c3cc(C(=O)N4CCCC4)n(Cc4ccc(C)c(F)c4F)c3C[C@H]2CN1C(=O)c1ccccc1,/,/,/,/,-10%,/
O=C(c1cc(-c2cccc(O)c2)on1)N1CCCC1,/,-9%,50µM*,10%,14%,-1%
Cc1ccc(OCCCCn2ccnc2)c(Cl)c1,/,?,-16%[59 µM],-1%,1%,-38%
